From PubChem BioAssay (NCI)
This is part of a sample that, as a whole, favours compounds with a hit. Of some 83,000 tested, about 20% had one in any assay.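 Single-dose data. Exposure time 48 hours. Values below 10 considered active.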 Unmarked numbers belong to inactive results. Calls of active or inactive are those of the source.

Legend:
Experiment in all cases: NCI-60 one-dose screen, 48 h (100 = growth as untreated, 0 = no growth, -100 = all killed)
Details in all cases: 10 µM unless noted
[1] = tested on: SR leukemia
[2] = tested on: RPMI-8226 leukemia
[3] = tested on: OVCAR-8 ovarian
[4] = tested on: OVCAR-5 ovarian
[5] = tested on: OVCAR-4 ovarian
[6] = tested on: SK-OV-3 ovarian
[7] = tested on: IGROV1 ovarian
[8] = tested on: OVCAR-3 ovarian
[9] = tested on: HS 578T breast
[10] = tested on: NCI/ADR-RES ovarian
[11] = tested on: T-47D breast
[12] = tested on: BT-549 breast
[13] = tested on: MDA-MB-435 melanoma
[14] = tested on: SW-620 colon
[15] = tested on: MCF7 breast
[16] = tested on: HCT-116 colon
[17] = tested on: HCC-2998 colon
[18] = tested on: KM12 colon

Structure (SMILES)	growth [1]	growth [2]	growth [3]	growth [4]	growth [5]	growth [6]	growth [7]	growth [8]	growth [9]	growth [10]	growth [11]	growth [12]	growth [13]	growth [14]	growth [15]	growth [16]	growth [17]	growth [18]
COc1cccc(-c2nn(-c3ccccc3)cc2-c2ccnc(NCCCNC(=O)c3ccccc3)c2)c1	-19.8% (active)	27.9%	38%	92.7%	43.1%	41.7%	67.1%	51.2%	51.3%	27.1%	4.22% (active)	14%	5.43% (active)	39.7%	33.4%	36%	52.3%	33.6%
Cc1ccc(-n2c(-c3ccccc3)c(-c3ccccc3)c3c(SCC(=O)n4[nH]c(N)cc4=O)ncnc32)cc1	103%	81.9%	83.2%	101%	96%	79.5%	79.8%	91.9%	106%	105%	76.6%	99%	106%	90.3%	86.7%	78.2%	113%	98.1%
CCN(CC)Cc1cccc(C(=O)OC)c1	95%	91.8%	99.6%	94.1%	101%	89.4%	102%	111%	109%	102%	88.3%	93.1%	101%	101%	90.9%	89.9%	102%	102%
Cc1ccc2nc3ccccc3c(NCc3ccccc3)c2c1	4.1% (active)	6.82% (active)	33.5%	40.4%	32.8%	64.3%	15.8%	66%	69.8%	29.8%	63.6%	69%	58.2%	24.3%	11.2%	9.4% (active)	-21.4% (active)	56.3%
Cc1cccc(Cc2cnc(NC(=O)c3ccc4nnsc4c3)s2)c1	95.2%	76.4%	96.5%	84.4%	98.3%	91.8%	97.9%	104%	109%	90%	57.8%	105%	82.7%	80.5%	95%	87.7%	87.5%	77.9%
C[C@@]1(CCC#N)[C@H]2CC[C@@H]3[C@H]4[C@H](C(=O)/C=C/c5cccnc5)CC[C@]4(C#N)CC[C@@]3(C)[C@]2(C)CC[C@H]1C(=O)/C=C/c1cccnc1	12.9%	-2.94% (active)	34.7%	136%	69.1%	89.7%	45.7%	39.9%	78.4%	65.1%	65.2%	80.7%	34%	37.2%	39.4%	20%	105%	36%
N#Cc1c(N)nc(NCCO)nc1-c1ccc(F)cc1	99.3%	94.1%	99.7%	105%	95.6%	84.9%	102%	110%	92.5%	105%	79.7%	98.6%	104%	99.8%	97.3%	93.7%	105%	103%
CCCCOc1nc2ccccc2cc1C1CNC(=O)c2ccccc2N1 (stereo unspecified)	19.8%	25.6%	22.4%	55.3%	47.7%	14.8%	38%	-9.73% (active)	34.1%	3.84% (active)	20.9%	41%	-63.8% (active)	20.9%	21.2%	15.6%	56.5%	23.9%
CC/C=C\C[C@H](O)C/C=C1/C(=O)C=C[C@@H]1C/C=C\CCCC(=O)OC	-4.28% (active)	-11.5% (active)	-6.94% (active)	27.1%	36.8%	35.9%	0.514% (active)	-6.12% (active)	41.1%	20.6%	-0.483% (active)	-20.6% (active)	4.45% (active)	-44.4% (active)	4.43% (active)	-56.5% (active)	-78.4% (active)	-54.3% (active)
CC(CCc1ccc(Cl)c(Cl)c1)NCc1ccc(C(C)(C)C)cc1 (stereo unspecified)	-10.5% (active)	74.5%	85.8%	91.3%	88.1%	93.6%	90.3%	98.2%	85.2%	86.3%	67.7%	68.9%	93.1%	80.2%	80.8%	79.1%	-18.4% (active)	89.2%
Cc1cc(NCc2cc(Nc3ccnc4cc(Cl)ccc34)ccc2F)nc(N2CCCC2)n1	-23.9% (active)	-24.2% (active)	2.5% (active)	6.27% (active)	-0.25% (active)	51.1%	-2.2% (active)	-73.6% (active)	56.8%	12.7%	-59.7% (active)	58.1%	-94.7% (active)	-1.87% (active)	-14.1% (active)	-53.5% (active)	-67.9% (active)	12%
Cc1ccc2nc(NC(=O)CSc3nc(Nc4ccc([N+](=O)[O-])cc4)c(C#N)c(-c4ccccc4)n3)sc2c1	47.6%	80%	91.5%	87.5%	88.4%	98.3%	76.1%	102%	85%	95%	-58.4% (active)	91.1%	107%	105%	87.1%	89.5%	102%	101%
O=C(Nc1cccc(C(F)(F)F)c1)Nc1cccc(C(F)(F)F)c1	-22.6% (active)	-10.5% (active)	4.98% (active)	25.3%	23.9%	-15.3% (active)	26.8%	14.4%	8.56% (active)	7.46% (active)	-4.96% (active)	0.669% (active)	9.11% (active)	15.2%	5.26% (active)	-10.8% (active)	11.8%	4.98% (active)
CCN(CC)c1nc(SCC(=O)Nc2nc3ccc(C)cc3s2)nc(-c2ccccc2)c1C#N	2.23% (active)	61.4%	89.5%	77.4%	80.7%	93.7%	65.7%	93.2%	83.4%	96.4%	75.8%	93.3%	98.5%	97.9%	85.1%	83%	110%	104%
COc1cc(-c2nc(N3CCN(C)CC3)c3ccccc3n2)cc(OC)c1OC	48.9%	71.2%	75.7%	88.5%	55.9%	68.4%	62.5%	3.18% (active)	41.1%	10.3%	65.3%	84.7%	0% (active)	53.3%	29.5%	31.9%	88.4%	53.4%
Cc1nc2c(c(N3CCCc4ccccc43)n1)CCC2	2.73% (active)	11.2%	11%	48.3%	42.4%	5.28% (active)	24.5%	-41.2% (active)	23%	9.25% (active)	45.3%	-12.1% (active)	1.15% (active)	22.5%	14.6%	-17% (active)	18.3%	0.58% (active)
O=C(Nc1ccccc1Cl)Oc1ccc(-c2ccccc2)cc1	133%	94.2%	103%	98.9%	103%	121%	108%	150%	180%	101%	106%	113%	101%	112%	110%	110%	119%	120%
